# Reference: PubChem BioAssay (Tox21)
# A number with no mark means an inactive call. Results filed as inconclusive are left out. A call without a number means that no potency is given here. The source made the active and inactive calls. Unless noted, calls follow the shape of the full dose curve.
# Tests used:
# [1] = Nuclear factor erythroid 2-related factor 2/antioxidant responsive element (Nrf2/ARE) small molecule agonists: qHTS cell viability counter screen in human keratinocytes (AID 1919968; active = well fitted curve in the direction sought with a large enough effect in the repeat runs; an effect the other way counts as inactive or inconclusive; also: nearly all actives have a fitted effect of over 55% in size; also: potency is read from the fitted curve at half-maximal effect)
# How it was run: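 KeratinoSens cells (HaCaT keratinocytes stably carrying an ARE-luciferase reporter) were seeded at 1,500 cells/well and rested 5 h at 37 C/5% CO2. They were then exposed to compounds in DMSO for 23 h. Viability was read by CellTiter-Fluor fluorescence after 1 h.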
# [2] = Nuclear factor erythroid 2-related factor 2/antioxidant responsive element (Nrf2/ARE) small molecule agonists: luciferase reporter gene qHTS assay in human keratinocytes (AID 1919969); also: nearly all actives have a fitted effect of over 35% in size; also: potency is read from the fitted curve at half-maximal effect
# [3] = molecular target: KiSS-1 receptor (Homo sapiens) (UniProt Q969F8); experiment: Human kisspeptin (KISS1R) small molecule agonists, calcium flux assay in KISS1R-HEK293 cells (AID 1920064; active = well fitted curve in the direction sought with a large enough effect in the repeat runs; an effect the other way counts as inactive or inconclusive)
# KiSS-1 receptor (Homo sapiens), sequence (Q969F8 whole entry, looked up): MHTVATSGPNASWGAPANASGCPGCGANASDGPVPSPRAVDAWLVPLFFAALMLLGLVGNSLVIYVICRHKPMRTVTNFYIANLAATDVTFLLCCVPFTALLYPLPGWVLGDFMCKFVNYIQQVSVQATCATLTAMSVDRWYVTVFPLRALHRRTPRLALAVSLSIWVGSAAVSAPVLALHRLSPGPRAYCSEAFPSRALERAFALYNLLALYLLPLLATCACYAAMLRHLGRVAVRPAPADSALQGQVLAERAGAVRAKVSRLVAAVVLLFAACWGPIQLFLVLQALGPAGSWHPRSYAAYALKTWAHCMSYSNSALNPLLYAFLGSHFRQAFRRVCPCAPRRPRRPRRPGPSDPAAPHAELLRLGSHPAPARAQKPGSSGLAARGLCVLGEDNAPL
# How it was run: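 HEK293 cells stably expressing human KISS1R were plated 18 h at 37 °C, loaded with calcium dye for 1 h at 37 °C, then given compound by pin tool. Fluorescence (Ex/Em 480/540) was read kinetically for 3 min.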
# [4] = G protein-coupled receptor (GPCR) small molecule agonists, calcium flux assay: HEK293 wild type cell line counter screen (AID 1920065)
# How it was run: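 Cells were plated and cultured 18 h at 37 C/5% CO2, then loaded with calcium dye for 1 h at 37 C. Compounds in DMSO were pin-transferred in agonist mode, and fluorescence (Ex/Em 480/540) was read kinetically for 3 min at 1 s intervals.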
# [5] = p53 small molecule agonists, cell-based qHTS assay with human liver microsomes (AID 1963577);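 also: p53 response element beta-lactamase reporter cells with liver microsomes plus NADPH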
# How it was run: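 Reporter activation was measured by LiveBLAzer fluorescence intensity in p53RE-bla cells, which had been exposed to compounds for 16 h at 37 C alongside 0.5 mg/mL human liver microsomes and 0.5 mg/mL NADPH (final concentrations).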
# [6] = p53 small molecule agonists, cell-based qHTS assay with rat liver microsomes (AID 1963578)
# How it was run: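 Compound in DMSO added to p53RE-bla cells 5 h post-plating; rat microsomes/NADPH 0.5 mg/mL final; 16 h, 37 C; LiveBLAzer 2 h RT.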
# [7] = p53 small molecule agonists, cell-based qHTS assay with human liver microsomes: qHTS cell viability counter screen (AID 1963579); also: nearly all actives have a fitted effect of over 45% in size; also: potency is read from the fitted curve at half-maximal effect
# How it was run: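 HLM-supplemented (0.5 mg/mL final) and NADPH-supplemented (0.5 mg/mL final) p53RE-bla cultures, 4,000 cells per well, were dosed with compounds in DMSO for 16 h at 37 C; luminescent ATP detection (CellTiter-Glo, 30 min, room temperature) quantified surviving cells.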
# [8] = p53 small molecule agonists, cell-based qHTS assay with rat liver microsomes: qHTS cell viability counter screen (AID 1963580); also: nearly all actives have a fitted effect of over 45% in size
# How it was run: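 Viability is assessed in parallel with the p53 reporter read: HCT-116 p53RE-bla cells receive compounds plus rat microsomes and NADPH (0.5 mg/mL final apiece), incubate 16 h at 37 C, and then CellTiter-Glo luminescence is recorded.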
# [9] = p53 small molecule agonists, cell-based qHTS assay: qHTS cell viability counter screen (AID 1963581); also: nearly all actives have a fitted effect of over 45% in size; also: potency is read from the fitted curve at half-maximal effect
# How it was run: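 p53RE-bla HCT-116 cells were exposed to compounds for 16 h at 37 C; after the beta-lactamase FRET read in the same wells, CellTiter-Glo was added and luminescence (intracellular ATP) read after 30 min at room temperature.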
# [10] = p53 small molecule agonists, cell-based qHTS assay (AID 1963582; active = well fitted activation curve with a large enough effect in the signal ratio in the repeat runs, not every such curve was filed as active; the % refers to the signal ratio)
# How it was run: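 p53RE-bla beta-lactamase reporter cells rested 5 h at 37 C/5% CO2, then received compounds in DMSO by pin transfer and were incubated 16 h at 37 C. LiveBLAzer B/G FRET substrate was loaded for 2 h at room temperature before fluorescence reading.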
# [11] = molecular target: 5-hydroxytryptamine receptor 2A (Homo sapiens) (UniProt P28223); experiment: 5-hydroxytryptamine receptor 2A (HTR2A) small molecule antagonists, cell-based qHTS assay (AID 1963586); also: nearly all actives have a fitted effect of over 45% in size
# 5-hydroxytryptamine receptor 2A (Homo sapiens), sequence (P28223 whole entry, looked up): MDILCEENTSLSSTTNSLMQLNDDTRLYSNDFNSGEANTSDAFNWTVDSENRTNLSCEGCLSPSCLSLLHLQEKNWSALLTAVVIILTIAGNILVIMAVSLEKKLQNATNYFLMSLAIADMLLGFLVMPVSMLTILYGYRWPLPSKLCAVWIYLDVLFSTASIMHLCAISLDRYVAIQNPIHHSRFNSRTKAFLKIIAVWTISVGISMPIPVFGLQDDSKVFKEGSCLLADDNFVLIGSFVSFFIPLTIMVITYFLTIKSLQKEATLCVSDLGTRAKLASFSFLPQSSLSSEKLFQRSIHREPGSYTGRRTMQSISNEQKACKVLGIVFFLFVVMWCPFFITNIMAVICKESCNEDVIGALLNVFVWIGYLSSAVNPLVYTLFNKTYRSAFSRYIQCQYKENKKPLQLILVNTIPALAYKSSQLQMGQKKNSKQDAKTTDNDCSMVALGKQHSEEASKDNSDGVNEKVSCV
# How it was run: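 Antagonist-mode intracellular calcium assay: DOI (4 nM) added after 5 min compound pre-incubation at room temperature to dye-loaded HTR2A-CHO cells. Fluorescence followed for 3 min, sampled every second.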
# [12] = molecular target: 5-hydroxytryptamine receptor 2A (Homo sapiens) (UniProt P28223); experiment: 5-hydroxytryptamine receptor 2A (HTR2A) small molecule agonists, cell-based qHTS assay (AID 1963587); also: nearly all actives have a fitted effect of over 30% in size; also: potency is read from the fitted curve at half-maximal effect
# How it was run: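 CHO cells stably expressing human HTR2A, plated 18 h, loaded with calcium dye 1 h at 37 C. Agonist mode: compounds added and intracellular calcium fluorescence recorded kinetically for 2 min at 1 sec intervals.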
# [13] = molecular target: Muscarinic acetylcholine receptor M1 (Homo sapiens) (UniProt P11229); experiment: Cholinergic receptor muscarinic 1 (CHRM1) small molecule antagonists, cell-based qHTS assay (AID 1963588); also: nearly all actives have a fitted effect of over 40% in size; also: potency is read from the fitted curve at half-maximal effect
# Muscarinic acetylcholine receptor M1 (Homo sapiens), sequence (P11229 whole entry, looked up): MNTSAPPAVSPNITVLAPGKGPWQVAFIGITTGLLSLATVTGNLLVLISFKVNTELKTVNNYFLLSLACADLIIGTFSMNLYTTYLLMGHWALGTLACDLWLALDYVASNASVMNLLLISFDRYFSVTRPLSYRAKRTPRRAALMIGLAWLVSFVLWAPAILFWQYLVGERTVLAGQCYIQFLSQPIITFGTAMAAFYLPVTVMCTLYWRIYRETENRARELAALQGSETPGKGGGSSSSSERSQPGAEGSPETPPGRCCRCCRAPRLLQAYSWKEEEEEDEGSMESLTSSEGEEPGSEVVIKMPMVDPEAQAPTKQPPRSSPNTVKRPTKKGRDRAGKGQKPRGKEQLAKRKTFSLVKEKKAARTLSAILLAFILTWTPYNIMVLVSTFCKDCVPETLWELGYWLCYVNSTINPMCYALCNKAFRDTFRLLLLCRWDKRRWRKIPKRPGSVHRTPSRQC
# How it was run: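 CHRM1-CHO calcium-flux assay, antagonist mode. Cells were seeded 18 h, dye-loaded 1 h at 37 C and given compound for 5 min at RT, then acetylcholine was added at 50nM. FDSS fluorescence was read 3 min; 15 concentrations, three runs.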
# [14] = molecular target: Muscarinic acetylcholine receptor M1 (Homo sapiens) (UniProt P11229); experiment: Cholinergic receptor muscarinic 1 (CHRM1) small molecule agonists, cell-based qHTS assay (AID 1963589); also: nearly all actives have a fitted effect of over 35% in size
# How it was run: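 CHO cells stably expressing human CHRM1, seeded 18 h at 37 C/5% CO2, dye-loaded 1 h at 37 C, then given compound in agonist mode; intracellular calcium fluorescence read kinetically at 1 s intervals. Fifteen concentrations, three independent runs.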
# [15] = molecular target: Beta-2 adrenergic receptor (Homo sapiens) (UniProt P07550); experiment: Adrenergic beta2 receptor (ADRB2) small molecule antagonists, cell-based qHTS assay (AID 1963592); also: series mostly up to about 92 µM; nearly all actives have a fitted effect of over 50% in size
# Beta-2 adrenergic receptor (Homo sapiens), sequence (P07550 whole entry, looked up): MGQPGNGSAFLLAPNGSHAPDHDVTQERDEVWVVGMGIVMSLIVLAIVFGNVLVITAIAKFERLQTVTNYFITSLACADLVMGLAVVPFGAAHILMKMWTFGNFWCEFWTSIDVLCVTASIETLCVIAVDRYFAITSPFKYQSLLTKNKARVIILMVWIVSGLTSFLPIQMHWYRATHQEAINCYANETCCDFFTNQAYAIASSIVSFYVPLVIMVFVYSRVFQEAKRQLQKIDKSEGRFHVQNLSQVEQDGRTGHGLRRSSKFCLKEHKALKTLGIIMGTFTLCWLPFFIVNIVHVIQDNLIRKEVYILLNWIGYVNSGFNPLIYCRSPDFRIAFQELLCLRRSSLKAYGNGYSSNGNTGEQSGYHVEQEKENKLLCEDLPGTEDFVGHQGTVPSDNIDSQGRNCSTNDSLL
# How it was run: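 Cells (CHO, stable ADRB2 overexpression) incubated 18-20hr at 37C; compounds added from DMSO; agonist mix (1nM isoproterenol, 100uM IBMX, 25uM Ro-20-1724) added; 0.5hr RT; d2-cAMP and anti-cAMP-cryptate added; 1hr RT; 665/615 nm read.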
# [16] = molecular target: Beta-2 adrenergic receptor (Homo sapiens) (UniProt P07550); experiment: Adrenergic beta2 receptor (ADRB2) small molecule agonists, cell-based qHTS assay (AID 1963593);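 also: CHO cells stably overexpressing human ADRB2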
# How it was run: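 CHO cells stably over-expressing ADRB2 were plated overnight at 37C, then dosed with compounds plus a stimulation mix containing 100uM IBMX and 25uM Ro-20-1724 for 0.5hr at room temperature. cAMP was measured by HTRF competition, 1hr.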
# [17] = molecular target: D(2) dopamine receptor (Homo sapiens) (UniProt P14416); experiment: Dopamine D2 receptor (DRD2) small molecule antagonists, cell-based qHTS assay (AID 1963595; active = well fitted inhibition curve with a large enough effect in the signal ratio in the repeat runs, with a control signal flat; the % refers to the signal ratio)
# D(2) dopamine receptor (Homo sapiens), sequence (P14416 whole entry, looked up): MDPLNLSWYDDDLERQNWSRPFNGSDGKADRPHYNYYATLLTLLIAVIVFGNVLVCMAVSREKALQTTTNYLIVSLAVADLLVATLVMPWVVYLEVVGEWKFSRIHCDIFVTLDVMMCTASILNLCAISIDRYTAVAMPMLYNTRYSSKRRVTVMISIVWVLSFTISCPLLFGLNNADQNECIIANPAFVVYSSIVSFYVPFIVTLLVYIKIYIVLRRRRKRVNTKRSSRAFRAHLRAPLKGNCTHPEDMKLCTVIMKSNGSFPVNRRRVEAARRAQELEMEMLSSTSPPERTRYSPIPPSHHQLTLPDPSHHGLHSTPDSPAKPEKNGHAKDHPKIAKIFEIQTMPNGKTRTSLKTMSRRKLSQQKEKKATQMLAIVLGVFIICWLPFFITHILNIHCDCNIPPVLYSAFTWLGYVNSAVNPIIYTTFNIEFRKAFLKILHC
# How it was run: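 HTRF cAMP read-out at 665 and 620 nm emission (340 nm excitation). Antagonist mode: compounds were tested against 12 nM quinpirole in DRD2-HEK293 cells, with 200 nM NKH477 raising cAMP and 0.1 mM Ro20-1724 blocking its breakdown.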
# [18] = cAMP Responsive Elements (CRE) small molecule antagonists, cell-based qHTS assay (AID 1963591; active = well fitted inhibition curve with a large enough effect in the signal ratio in the repeat runs, not every such curve was filed as active; the % refers to the signal ratio)
# How it was run: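 CRE-bla HEK293T cells were plated 18 h at 37 °C/5% CO2, pinned with compound in DMSO, then stimulated with NKH477 at 0.25 uM final for 3 h. LiveBLAzer B/G FRET substrate was added and plates incubated 2 h at room temperature.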
# [19] = molecular target: D(2) dopamine receptor (Homo sapiens) (UniProt P14416); experiment: Dopamine D2 receptor (DRD2) small molecule agonists, cell-based qHTS assay (AID 1963594); also: nearly all actives have a fitted effect of over 35% in size
# How it was run: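 HEK293 cells stably expressing human DRD2, pre-treated with PDE inhibitor Ro20-1724 (0.1 mM final) and compound 10 min at room temperature, then stimulated with NKH477 (200nM […]) for 30 min. cAMP read by HTRF (665/620 nm).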
# [20] = cAMP Responsive Elements (CRE) small molecule agonists, cell-based qHTS assay (AID 1963590)
# How it was run: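 CRE-bla HEK 293T cells in DMEM with 10% dialyzed FBS, NEAA, pyruvate and 25 mM HEPES were plated 18 h at 37 C/5% CO2, then exposed to compounds in DMSO for 3 h before LiveBLAzer B/G FRET substrate addition.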
smiles,measurement,setting,value
Cc1cc(CC(=O)O)c(C)n1-c1ccc(Cl)cc1,Potency,[1],inactive
same,Potency,[2],inactive
same,outcome,[3],inactive
same,outcome,[4],inactive
same,Potency,[5],inactive
same,Potency,[6],inactive
same,Potency,[7],inactive
same,Potency,[8],inactive
same,Potency,[9],inactive
same,Potency,[10],inactive
same,Potency,[11],inactive
same,Potency,[12],inactive
same,Potency,[13],inactive
same,Potency,[14],inactive
same,Potency,[15],inactive
same,Potency,[16],inactive
same,Potency,[17],inactive
O=C(O)c1cc(Cl)cc(Cl)c1O,Potency,[1],inactive
same,Potency,[2],inactive
same,outcome,[4],inactive
same,Potency,[5],inactive
same,Potency,[6],inactive
same,Potency,[9],inactive
same,Potency,[10],inactive
same,Potency,[11],inactive
same,Potency,[12],inactive
same,Potency,[13],inactive
same,Potency,[14],inactive
same,Potency,[18],inactive
same,Potency,[15],inactive
same,Potency,[19],inactive
same,Potency,[17],inactive
CN(C)c1ccc(C(c2ccccc2)c2ccc(N(C)C)cc2)cc1,Potency,[1],inactive
same,Potency,[2],inactive
same,Potency,[5],inactive
same,Potency,[6],inactive
same,Potency,[7],inactive
same,Potency,[8],inactive
same,Potency,[9],inactive
same,Potency,[11],inactive
same,Potency,[12],inactive
same,Potency,[14],inactive
same,Potency,[20],inactive
same,Potency,[18],inactive
same,Potency,[16],inactive
same,Potency,[19],inactive
C/C=C(/C(=C/C)c1ccc(O)cc1)c1ccc(O)cc1,Potency,[1],15 µM (active)
same,Potency,[2],inactive
same,outcome,[4],inactive
same,Potency,[5],inactive
same,Potency,[7],inactive
same,Potency,[13],2.9 µM (active)
same,Potency,[14],inactive
same,Potency,[18],inactive
same,Potency,[15],inactive
same,Potency,[16],inactive
same,Potency,[19],inactive
same,Potency,[17],inactive
COc1ccc(OC)c(N=Nc2c(O)ccc3ccccc23)c1,Potency,[1],27.3 µM (active)
same,Potency,[2],27.3 µM (active)
same,outcome,[3],inactive
same,outcome,[4],inactive
same,Potency,[5],inactive
same,Potency,[6],inactive
same,Potency,[7],inactive
same,Potency,[8],inactive
same,Potency,[9],inactive
same,Potency,[10],inactive
same,Potency,[11],inactive
same,Potency,[12],4.36 µM (active)
same,Potency,[13],inactive
same,Potency,[14],inactive
same,Potency,[20],inactive
same,Potency,[18],inactive
same,Potency,[16],inactive
same,Potency,[19],inactive
same,Potency,[17],inactive
Cc1cc(F)ccc1-c1cc(N2CC[C@@H](O)[C@H]2CO)ncc1N(C)C(=O)C(C)(C)c1cc(C(F)(F)F)cc(C(F)(F)F)c1,Potency,[1],19 µM (active)
same,Potency,[2],inactive
same,outcome,[4],inactive
same,Potency,[5],inactive
same,Potency,[7],14.3 µM (active)
same,Potency,[9],16 µM (active)
same,Potency,[11],inactive
same,Potency,[12],inactive
same,Potency,[13],inactive
same,Potency,[14],inactive
same,Potency,[19],inactive
O=S(O)O,"activity change, negative = cytotoxicity",[1],-0.591% [at 19 µM]
same,"activity, positive = activation",[2],-3.64% [at 19 µM]
same,activation,[3],-3.75% [at 15.8 µM]
same,activation,[4],-0.558% [at 11.8 µM]
same,activation,[5],4.55% [at 13.5 µM]
same,activation,[6],-0.532% [at 13.6 µM]
same,"activity change, negative = cytotoxicity",[7],-0.784% [at 13.5 µM]
same,"activity change, negative = cytotoxicity",[8],11.9% [at 13.5 µM]
same,"activity change, negative = cytotoxicity",[9],16.3% [at 13.5 µM]
same,activation,[10],0.538% [at 13.5 µM]
same,"activity, negative = inhibition",[11],-15% [at 12.7 µM]
same,activation,[12],4.7% [at 15.9 µM]
same,"activity, negative = inhibition",[13],27.3% [at 12.6 µM]
same,activation,[14],0.709% [at 15.8 µM]
same,activation,[20],1.33% [at 19 µM]
same,"activity change, negative = inhibition",[18],0.0539% [at 18.9 µM]
same,Potency,[16],inactive
same,"activity change, negative = inhibition",[17],-0.433% [at 18.9 µM]
